Structures are written as SMILES. Hit rate of the full screen: of about 310,000 compounds, about 1,300 (0.42%) were called active.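 Rule for the calls: active = B-score of calcium response area above 5 SD of library B-scores, with initial fluorescence ratio within 5 SD of library; inactive = the rest.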 The full list was thinned out, with actives kept by preference.

Our source for the B-score values is PubChem BioAssay AID2227 (Johns Hopkins Ion Channel Center, 2009).

This assay deals with Short transient receptor potential channel 4 (Mus musculus) (UniProt Q9QUQ5). Nature of the assay: TRPC4 channel potentiators under submaximal DAMGO – cell-based, mouse TRPC4beta, HEK293 mu-opioid, Fluo-4 calcium, primary screen (AID 2227).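 For B-score: B-score of integrated fluorescence ratio over time as area under calcium response.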 The note with it: DAMGO EC20, Fluo-4 Ca2+ flux, at 10 µM; active compounds read high.
Short transient receptor potential channel 4 (Mus musculus), sequence (Q9QUQ5 whole entry, looked up): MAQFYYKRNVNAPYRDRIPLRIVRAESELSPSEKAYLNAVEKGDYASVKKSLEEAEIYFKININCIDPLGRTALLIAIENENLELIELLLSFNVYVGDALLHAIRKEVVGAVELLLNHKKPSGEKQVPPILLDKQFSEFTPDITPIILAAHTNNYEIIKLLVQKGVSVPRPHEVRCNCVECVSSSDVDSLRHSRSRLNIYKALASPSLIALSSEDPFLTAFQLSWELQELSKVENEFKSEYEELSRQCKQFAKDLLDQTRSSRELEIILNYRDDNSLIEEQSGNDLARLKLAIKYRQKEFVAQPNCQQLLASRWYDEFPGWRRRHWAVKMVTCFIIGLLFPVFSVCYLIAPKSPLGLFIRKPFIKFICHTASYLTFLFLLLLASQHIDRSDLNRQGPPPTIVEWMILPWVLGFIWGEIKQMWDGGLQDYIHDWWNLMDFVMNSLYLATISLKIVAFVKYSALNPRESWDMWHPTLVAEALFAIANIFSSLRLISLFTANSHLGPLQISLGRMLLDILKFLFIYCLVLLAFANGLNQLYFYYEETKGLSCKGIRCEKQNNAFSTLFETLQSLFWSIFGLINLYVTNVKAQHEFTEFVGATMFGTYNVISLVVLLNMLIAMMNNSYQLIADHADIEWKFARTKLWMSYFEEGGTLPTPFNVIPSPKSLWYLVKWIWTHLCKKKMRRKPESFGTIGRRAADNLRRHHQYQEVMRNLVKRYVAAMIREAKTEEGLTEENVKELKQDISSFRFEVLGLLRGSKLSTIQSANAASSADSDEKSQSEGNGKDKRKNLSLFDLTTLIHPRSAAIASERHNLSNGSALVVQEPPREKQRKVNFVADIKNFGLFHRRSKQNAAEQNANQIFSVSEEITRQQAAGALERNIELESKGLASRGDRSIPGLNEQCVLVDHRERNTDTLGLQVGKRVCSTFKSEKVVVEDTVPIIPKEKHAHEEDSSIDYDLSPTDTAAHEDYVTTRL
On to `CCOc1ccc(NS(=O)(=O)c2ccc(C)c(C(N)=O)c2)cc1`, for which the B-score result is “inactive”.

In the case of `CC(=O)Nc1ccc(C(=O)CSc2nnc(Cc3ccccc3)o2)cc1`, the B-score result was “inactive”.

With `CCOC(=O)C1CCCN(CCSc2ccc(C)cc2)C1` (configuration not stated), the B-score result is “inactive”.

Regarding `CC(=O)OCCOCn1cnn2c(=O)c(Br)c(C)nc12`, the B-score result is “inactive”.

As for `Cc1[nH][nH]c(=O)c1N=Nc1ccccc1`, the B-score result was “inactive”.

On to `Cc1ccc(NC(=S)NC(=O)c2ccc(-c3ccccc3)cc2)cc1`, for which the B-score entry was “inactive”.

For the compound `Cc1ccc(NC(=O)Cc2nnc(SCC(=O)Nc3nncs3)n2C)cc1`, the B-score result is “inactive”.

Take `COC(C[C@H](O)CC(=O)COCc1ccccc1)OC`: the B-score entry is “inactive”.

For `CCCc1nc2scc(-c3ccc(C)cc3)c2c(=O)n1N`, the B-score result is “inactive”.

On to `O=S(=O)(c1ccc(Br)cc1)c1nc(-c2ccccc2)oc1N1CCOCC1`, for which the B-score is 11 (active).

In the case of `c1ccc(Cc2ccc(OCCn3ccnc3)cc2)cc1`, the B-score entry was “inactive”.

With `COC(=O)Cc1csc(/N=C/c2c(O)n(-c3cccc(C(F)(F)F)c3)c(=O)c3ccccc23)n1`, the B-score entry is “inactive”.

On to `CC(=O)c1ccc(N2CCN(S(=O)(=O)c3ccc4c(c3)CC(=O)N4C)CC2)cc1`, for which the B-score entry is “inactive”.

Turning to `O=C(O)c1ccc(Cn2c(=S)[nH]c3cc(Cl)ccc3c2=O)cc1`, the B-score result is “inactive”.

With `CCCCn1c(N)c(N(CC(C)C)C(=O)c2cccc(S(=O)(=O)N3CC(C)OC(C)C3)c2)c(=O)[nH]c1=O` (configuration not stated), the B-score result is “inactive”.

Turning to `O=S(=O)(Nc1cccc(-n2cnnn2)c1)c1cnc(Cl)c(Cl)c1`, the B-score result was “inactive”.

On to `CC1CC(C)CN(CCOc2cccc3ccccc23)C1` (configuration not stated), for which the B-score is 11 (active).

Turning to `C/C(=N/NC(=O)CCc1ccccc1)c1ccco1`, the B-score entry was “inactive”.

Turning to `CSc1nnc(C2CCCN(CC(=O)Nc3ccccc3N3CCOCC3)C2)n1C(C)C` (configuration not stated), the B-score result is “inactive”.

On to `Cc1cccc(Cn2c(SCCO)nc3c2c(=O)n(C)c(=O)n3C)c1`, for which the B-score entry was “inactive”.

For `CCOC(=O)c1cc2cc3ccccc3cc2oc1=O`, the B-score is 13 (active).

As to `Cc1ccc(C(=O)COC(=O)c2cccc(N3C(=O)c4c(C)nc5ccccc5c4C3=O)c2)cc1C`, the B-score entry is “inactive”.

For the compound `COc1ccccc1N(C)S(=O)(=O)c1ccc(C(=O)NC2CCCCCC2)cc1`, the B-score result was “inactive”.

In the case of `O=C(CN1CCN(Cc2ccccc2)CC1)Nc1ccc(F)c(F)c1`, the B-score result is “inactive”.

As to `NC(=O)C1(N2CCCCC2)CCN(C(=O)c2ccc(C#Cc3ccccc3)o2)CC1`, the B-score entry is “inactive”.

As for `O=C(NC1CC1)C1=C[C@H](c2c[nH]c3ccccc23)C[C@H](OCc2ccc(CO)cc2)O1`, the B-score is 11 (active).

For the compound `CN(C)CCOCCOc1ccc(Cl)c2ccccc12`, the B-score entry is “inactive”.

With `Cc1cc(-c2ccccc2)n2nc(C)c(-c3ccccc3)c2n1`, the B-score entry was “inactive”.

Regarding `Cc1cccc(OCCCC(=O)Nc2ccc(S(=O)(=O)N3CCCC3)cc2)c1`, the B-score entry is “inactive”.

`CN1CCN(c2ccc(CNS(=O)(=O)c3cccc(F)c3)cc2)CC1`: the B-score result was “inactive”.

Take `COc1ccc(/C=C2/S/C(=N/N=C3\CC4CCC3(C)C4(C)C)NC2=O)cc1` (configuration not stated): the B-score entry was “inactive”.

In the case of `O=C(/C=C/c1ccc(Cl)c([N+](=O)[O-])c1)c1ccc(O)cc1`, the B-score result is “inactive”.

Take `COC(=O)c1cc(S(=O)(=O)N2CCC(C(N)=O)CC2)oc1C`: the B-score entry is “inactive”.

Take `Cc1ccc(C)c(OCCC(=O)Nc2cccc(S(=O)(=O)N3CCCC3)c2)c1`: the B-score entry is “inactive”.

In the case of `C/C(=C/c1ccccc1)C(=O)N1CCN(c2ccccc2)CC1`, the B-score result is “inactive”.

`Cc1cccc(NC(=O)c2cc([N+](=O)[O-])ccc2N2CCN(C)CC2)c1`: the B-score is 21 (active).

As for `Cc1sc2nc(SCC(N)=O)n(C)c(=O)c2c1C`, the B-score was 29 (active).

As for `Cc1ccc(N2C(=O)C(NC(=O)c3c(F)cccc3F)(C(F)(F)F)C3=C2CC(C)(C)CC3=O)cc1` (configuration not stated), the B-score was 119 (active).

As to `CCN(CC)CCOCCOc1ccc(Cl)c2ccccc12`, the B-score is 21 (active).

On to `CCn1cc(C(=O)NCC(=O)NC(C)(C)CO)c(=O)c2cc3c(cc21)OCO3`, for which the B-score entry is “inactive”.

On to `COc1ccccc1NS(=O)(=O)c1ccc(C(=O)N2CCN(c3ccccc3O)CC2)cc1`, for which the B-score entry is “inactive”.

Take `CC(=O)N1c2ccc(S(=O)(=O)N3CCC(C(=O)N4CCN(c5ccccc5)CC4)CC3)cc2CC1C` (configuration not stated): the B-score result is “inactive”.

Consider `COc1ccc(-c2cc(C(=O)N3CCN(Cc4ccc5c(c4)OCO5)CC3)on2)cc1OC`, for which the B-score entry is “inactive”.

On to `Cc1ccc(/C=N/NC(=S)NC2CCCCC2)o1`, for which the B-score was 35 (active).

Regarding `NC(N)=N/N=C/c1ccc(Cl)c([N+](=O)[O-])c1`, the B-score was 16 (active).

As to `Cc1c(-c2nn(C)c(=O)c3ccccc23)oc2ccc(F)cc2c1=O`, the B-score result was “inactive”.

As for `Cc1ccc(Cl)cc1NC(=O)CN1CCN(S(=O)(=O)N2CCOCC2)CC1`, the B-score entry is “inactive”.

Consider `C/C(=N\NC(=S)NC1CCCCC1)c1ccc(C)o1`, for which the B-score entry was “inactive”.

On to `ONC(=Nc1ccccc1)c1ccccc1Cl`, for which the B-score entry is “inactive”.

`Cc1ccc(S(=O)(=O)N2CCN(Cc3cccc(C)c3O)CC2)cc1`: the B-score result is “inactive”.

For `O=C(O)c1cc2ccccc2c(=O)s1`, the B-score entry was “inactive”.

For `CC(=O)Nc1ccc(S(=O)(=O)N2CCN(CCCOc3cc(C)ccc3C)CC2)cc1`, the B-score is 32 (active).

On to `Cc1ccc(S(=O)(=O)N2CCN(C(=O)Cc3sc(C)nc3-c3ccc(F)cc3)CC2)c(C)c1`, for which the B-score entry was “inactive”.

Regarding `O=C(NCCc1ccccc1)C1CC1`, the B-score entry is “inactive”.

As to `CCOC(=O)C(CC)/C(C)=N\NC(=O)c1cccc(C)c1` (configuration not stated), the B-score entry is “inactive”.

Consider `CC(NS(=O)(=O)c1ccc(Br)cc1)C(=O)NCC1CCCO1` (configuration not stated), for which the B-score result was “inactive”.

As to `Cc1[nH]n(-c2ccccc2)c(=O)c1N=Nc1ccccc1C(=O)N1CCCCC1`, the B-score result was “inactive”.

For the compound `CN(C)CCCNC(=O)/C=C/c1ccc(OCc2c(F)cccc2Cl)cc1`, the B-score was 16 (active).

Regarding `CN1CCN(CCCCOc2cccc3ccccc23)CC1`, the B-score result is “inactive”.

For the compound `O=C(N/N=C/c1ccc(Cl)cc1)c1nc2ccc([N+](=O)[O-])cc2c(=O)[nH]1`, the B-score entry was “inactive”.

`O=C(c1cc(Cl)cc(Cl)c1)N1CCC(=O)N(C(COCc2ccccc2)Cc2ccccc2)CC1` (configuration not stated): the B-score was 12 (active).

In the case of `CC(Sc1nn(-c2ccc(Cl)cc2)c(=S)s1)C(=O)NCC1CCCO1` (configuration not stated), the B-score result was “inactive”.

On to `CC1CN(CCOc2ccccc2[N+](=O)[O-])CC(C)O1` (configuration not stated), for which the B-score result is “inactive”.

Consider `Cc1cc(Nc2cccc(F)c2)n2ncnc2n1`, for which the B-score result was “inactive”.

`CCOC(=O)N1CCN(C(=O)c2ccc(S(=O)(=O)Nc3cccc(C(F)(F)F)c3)cc2)CC1`: the B-score result was “inactive”.

For the compound `CC(=O)c1ccccc1OCc1ccc(C(=O)c2ccccc2)cc1`, the B-score entry was “inactive”.

Take `C=CCC1(C(=O)N(C)Cc2ccccc2)CCN(C(=O)OC(C)(C)C)CC1`: the B-score entry was “inactive”.
